# PostGolgi yeast: phenotypic screen on post-Golgi transport, primary screen; post-Golgi transport phenotypic cell assay; inhibition, % at 10 µM; actives 0.9% (n = 98,000); AID 739, 2007;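 also: yeast cells grown in 1536-well plates; yeast grown about 18 h at 30C before absorbance read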
# CYP2C19 activ: human CYP2C19 activators, primary screen, biochemical, luminescence | AID 1025, 2008 | recombinant CYP2C19, luciferin-H EGE luminescence; stronger effect = higher value; 0 = fully inhibited enzyme, 1 = untreated enzyme | 96,000 tested, under 10 active | activation factor at 5 µM;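 active = activation factor of at least 2 at 5 µM in the primary screen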;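 also: 0 = wells with 2.5 mM tranylcypromine and 1 = vehicle-only wells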
# PostGolgi ctrl: growth inhibition of yeast control strain, primary screen, counter-screen for post-Golgi transport modulator project | inhibition, % at 10 µM | efflux-deficient yeast background strain, growth absorbance A615, 16 h | actives 5% (n = 98,000)
# CYP2C9 inhib: blockers of cytochrome P450 2C9 activity – biochemical, luminescence, ADME assay, primary screen; P11712; CYP2C9 Supersomes, luciferin-H conversion; inhibition, % at 5 µM; actives 20% (n = 96,000);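 active = blocking of liver enzyme CYP2C9 beyond about 50% at 5 µM, limit read from the data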
# Target sequence (P11712 whole entry, looked up): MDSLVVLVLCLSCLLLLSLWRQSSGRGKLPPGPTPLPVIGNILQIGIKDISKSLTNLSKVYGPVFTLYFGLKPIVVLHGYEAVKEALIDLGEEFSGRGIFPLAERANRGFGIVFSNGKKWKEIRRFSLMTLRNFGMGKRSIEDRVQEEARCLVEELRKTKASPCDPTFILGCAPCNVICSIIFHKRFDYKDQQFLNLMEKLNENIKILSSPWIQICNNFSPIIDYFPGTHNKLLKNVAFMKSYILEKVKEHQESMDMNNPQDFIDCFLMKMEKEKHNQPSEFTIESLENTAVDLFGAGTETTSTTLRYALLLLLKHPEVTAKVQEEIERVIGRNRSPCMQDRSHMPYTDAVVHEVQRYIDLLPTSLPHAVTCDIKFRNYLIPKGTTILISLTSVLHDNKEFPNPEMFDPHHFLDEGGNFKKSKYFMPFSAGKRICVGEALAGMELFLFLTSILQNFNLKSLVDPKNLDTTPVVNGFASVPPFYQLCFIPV
# CYP2C19 inhib: blockers of cytochrome P450 2C19 activity – biochemical, luminescence, ADME assay, primary screen | actives 21% (n = 96,000) | inhibition, % at 5 µM | P33261 | CYP2C19 Supersomes, luciferin-H EGE luminescence, 30 min;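 active = CYP2C19 inhibition above a set limit at 5 µM in the primary screen, cut at about 50% in these data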;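 also: plate controls were negative control wells for no effect and 2.5 mM tranylcypromine positive control for full effect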
# CYP2C9 activ: human CYP2C9 activators, primary screen, biochemical, luminescence. Cytochrome P450 2C9 (Homo sapiens), P11712. recombinant CYP2C9, luciferin-H conversion; stronger effect = higher value; factor 1 = untreated enzyme, 0 = blocked. actives 1.4% (n = 96,000). AID 1024, 2008. activation factor at 5 µM;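 active = activation factor of 2 or more for CYP2C9 at a 5 µM dose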;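 also: 0 = sulfaphenazole-blocked wells and 1 = vehicle-only wells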
# The depositor's hits bear a star; · = no result given. In the library only some 32% were active in any assay of this set; here they are far more common. Rule as the data show it, unless noted: active = inhibition above about 30%; inactive = the rest.
SMILES,PostGolgi yeast,CYP2C19 activ,PostGolgi ctrl,CYP2C9 inhib,CYP2C19 inhib,CYP2C9 activ
COc1ccc(-c2noc(-c3ccccc3C(=O)NCc3ccco3)n2)cc1OC,-2.2,0.7,30.9*,20.9,31.2,0.8
COc1ccc(NC(=O)C2CCC(CNc3c(N4CCCCC4)c(=O)c3=O)CC2)cc1OC (stereo unspecified),0.2,0.8,24.0,36.5,18.6,0.6
Cc1cc(C)c2oc(=O)cc(CN3CCN(Cc4ccc5c(c4)OCO5)CC3)c2c1,3.5,0.7,11.2,8.9,31.0,0.9
CCCc1[nH]nc2c1C(c1cc(OC)ccc1F)C(C#N)=C(N)O2 (stereo unspecified),16.9,0.2,-5.0,88.5*,81.0*,0.1
c1ccc(-c2c[nH]c3[n+]2CCCCC3)cc1,0.2,0.5,4.8,-4.2,54.9*,1
Cc1ccc(C)c(NC(=O)CN(C)S(=O)(=O)c2ccc(F)cc2)c1,13.7,0.8,0.3,-84.6,16.4,1.8
CCCC(=O)n1nc(-c2ccc(OC)cc2)nc1N,5.7,0.5,3.2,-1.1,53.3*,1
Cc1nc(NC(=O)CN(C)S(=O)(=O)c2ccc(Br)cc2)sc1C,-4.9,0.1,10.8,67.1*,94.1*,0.3
CC(C)CCn1nnnc1C(c1ccc(N(C)C)cc1)N1CCN(C(=O)c2ccco2)CC1 (stereo unspecified),-0.8,0.1,4.2,65.7*,90.5*,0.3
O=C(c1ccncc1)c1ccc(N2CCN(C3CC(=O)N(Cc4ccccc4)C3=O)CC2)cc1 (stereo unspecified),1.7,0.1,6.8,60.5*,85.9*,0.4
c1ccc2c(c1)ncn2-c1ncnc2sc3c(c12)CCCC3,-9.3,0.3,12.8,32.4,69.9*,0.7
CC(C)(C)NC(=O)c1ccc2c(c1)C(=O)N(C1CCCCC1)C2=O,9.1,0.4,20.9,39.1,56.7*,0.6
O=c1c2[nH]c3ccccc3c2ncn1C1CCCCC1,34.0*,1,17.7,2.1,3.9,1
Cc1ccc(OCc2nc(C#N)c(N3CCN(Cc4ccccc4)CC3)o2)cc1,-6.2,0.3,27.1,83.5*,67.5*,0.2
COc1ccccc1NS(=O)(=O)c1ccccc1C#N,-6.8,0.4,4.0,-173.9,57.8*,2.7*
Cn1c(C(=O)NCCN2CCOCC2)cc2c(=O)n(C)c3ccccc3c21,-5.0,1,17.8,7.1,-2.1,0.9
CCOC(=O)c1[nH]c2ccc(OC)cc2c1NS(=O)(=O)c1ccc(OC)cc1OC,-2.2,0.4,5.1,66.9*,57.4*,0.3
CC1Cc2nc(SCC(=O)N3CCN(c4ccccc4)CC3)n(C)c(=O)c2S1 (stereo unspecified),-12.6,0.3,12.9,70.9*,66.9*,0.3
[O-][n+]1onc2c1CCC1N(O)C(c3ccccc3)CC21O (stereo unspecified),8.4,0.8,-19.1,3.3,16.1,1
Cc1cc2oc(=O)cc(CN3CCc4ccccc43)c2cc1Cl,-0.7,0.2,35.9*,61.3*,79.0*,0.4
Cc1ccccc1NC(=O)CC(O)(C(F)(F)F)C(F)(F)F,-1.8,0.5,7.7,27.0,47.4,0.7
C=CCNc1oc(Cc2cccc3ccccc23)nc1C#N,-14.9,0,18.7,64.7*,99.6*,0.4
CCn1nc(CC(=O)Nc2nnc(CC(=O)N3CCCCC3)s2)c2ccccc2c1=O,-1.3,0.9,1.5,2.6,14.9,1
CCOc1ccc(N(CC(=O)NCC(C)C)S(C)(=O)=O)cc1,-3.9,0.4,2.6,35.0,60.0*,0.7
Cc1ccc(NC(=O)/C(=C\c2ccccc2)NC(=O)/C=C/c2ccccc2)cc1,-0.6,1,6.2,39.1,-0.1,0.6
SMILES,PostGolgi yeast,CYP2C19 activ,PostGolgi ctrl,CYP2C9 inhib,CYP2C19 inhib,CYP2C9 activ
Cc1ccc(C2C(C(=O)O)c3ccccc3C(=O)N2C)o1 (stereo unspecified),20.4,1,12.0,9.0,-3.4,0.9
CCCCCN(C(=O)NC(=O)Nc1nncs1)S(C)(=O)=O,0.3,0.9,15.7,60.8*,7.1,0.4
CCc1ccc(CC)c(S(=O)(=O)Nc2ccc(C(=O)O)c(O)c2)c1,-21.2,0.9,-5.5,83.2*,8.5,0.2
CCCC(=O)Nc1nc(C)c(-c2csc(Nc3ccccc3OC)n2)s1,1.5,0.7,10.5,66.3*,32.4,0.3
CC(C(=O)Nc1cccnc1)N1C(=O)C2C3C=CC(C3)C2C1=O (stereo unspecified),14.6,1,-6.8,-0.4,3.5,1
CCOc1ccc(N2C(=O)c3cccnc3C2Nc2ccc(Cl)cc2)cc1 (stereo unspecified),-3.1,0.5,14.2,27.3,45.9,0.7
CCCCNC(=O)Nc1c(C(=O)OC)[nH]c2ccc(C)cc12,0.6,0.7,-1.9,16.8,30.6,0.8
CS(=O)(=O)N1CCCC(C(=O)NCc2ccccc2Cl)C1 (stereo unspecified),29.5,0.8,-10.1,-1.4,19.4,1
Cc1ccc(S(=O)(=O)c2cccc(S(=O)(=O)N3CCCC3)c2)cc1S(=O)(=O)N1CCCC1,2.3,0.5,-7.1,-3.7,51.7*,1
O=C(Nc1ccc2c(c1)OCO2)[C@@H]1[C@@H]2C(=O)N(C3CCCCC3)C(=O)[C@@H]2C2c3ccccc3C=CN21 (stereo partly specified),18.0,1.1,10.2,8.2,-8.3,0.9
O=C(CC(c1ccccc1)c1cc(Cl)ccc1O)N1CCOCC1 (stereo unspecified),-4.4,1.1,-10.4,-12.9,-13.6,1.1
CC(=O)N1CCN(C(=O)CCc2nc3ccccc3c(=O)[nH]2)CC1,2.5,0.9,-1.0,14.1,13.9,0.9
CN1c2ccccc2-c2nc3ccccc3n2C1c1ccccn1 (stereo unspecified),2.0,0.9,12.9,34.5,6.9,0.7
OC(CSc1c(Cl)cccc1Cl)CN1CCN(c2ccccc2F)CC1 (stereo unspecified),-2.4,0.8,25.5,29.9,20.7,0.7
NC(=O)c1ccc(C(F)(F)F)n(Cc2ccc(Cl)cc2)c1=O,-2.5,0.5,20.3,22.4,50.8*,0.8
CCCC(=O)c1ccc(N2CCN(C(=O)c3ccccc3Br)CC2)c(F)c1,3.2,0.6,16.5,28.7,36.4,0.7
CCCOc1ccc(C2C(C(=O)OC)=C(C)N=C3SCCC(=O)N32)cc1OCC (stereo unspecified),0.6,0.8,4.7,37.7,23.0,0.6
CN1CCN(S(=O)(=O)c2ccc(NC(=O)c3ccc(Br)o3)cc2)CC1,-35.6,1,8.3,8.1,3.2,0.9
Cc1cc(NC(=O)CSc2cn(C)c3ccccc23)no1,-10.4,0.1,0.3,8.8,94.8*,0.9
COC(=O)c1sccc1NC(=O)c1cc2c(s1)CCCC2,-7.0,0.6,3.6,61.2*,36.2,0.4

# High-throughput results deposited in PubChem BioAssay by several laboratories.
